Our source for the growth values is PubChem BioAssay (NCI).

What all share (test): NCI-60 one-dose screen, 48 h (100 = growth as untreated, 0 = no growth, -100 = all killed)
Common to all, as to conditions: 10 µM unless noted

Experiment [1] deals with SR leukemia.
Experiment [2] concerns RPMI-8226 leukemia.
In experiment [3] the test system is OVCAR-8 ovarian.
Experiment [4] has as its system OVCAR-5 ovarian.
The subject of experiment [5] is OVCAR-4 ovarian.
For experiment [6], the system named is SK-OV-3 ovarian.
Experiment [7] relates to IGROV1 ovarian.
Experiment [8] deals with OVCAR-3 ovarian.
The subject of experiment [9] is HS 578T breast.
Experiment [10] has as its system NCI/ADR-RES ovarian.
Experiment [11] deals with T-47D breast.
Experiment [12] has as its system BT-549 breast.
Experiment [13] concerns MDA-MB-435 melanoma.
Experiment [14] deals with SW-620 colon.
For experiment [15], the system named is MCF7 breast.
In experiment [16] the test system is HCT-116 colon.
The test system of experiment [17] is HCC-2998 colon.
Experiment [18] deals with KM12 colon.

About 83,000 compounds went through this panel and 20% of them were active in at least one assay; those are over-represented in the sample as a whole.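 How to read the values: 0–100, growth inhibition (40 = 60% inhibited); 0, no net growth; -100 to 0, cell death (-40 = 40% of starting cells died; -100 = all dead).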 Values without a mark were called inactive. The source made the active and inactive calls. The calls were made as follows: active = growth percent below 10; inactive = the rest.

Turning to `COC(=O)[C@]12CC[C@@H](C)[C@H](C)[C@@H]1C1=CC(=O)[C@@H]3[C@@]4(C)C[C@@H](O)[C@H](O)[C@@]5(C)COC(=C45)C[C@@]3(C)[C@]1(C)CC2`, the growth in experiment [1] was 7.5% (active); in experiment [2], 51.2%; in [3], 61.4%; in [4], 95.9%; in experiment [5] it was 63%; in [6] it was 83.9%. Besides, the growth in [7] was 47.6%; in experiment [8], 48.3%; in [9] it was 49.7%; in experiment [10], 20.8%; in [11] it was 51.2%; in experiment [12] it was 53.9%. The growth in experiment [13] was -11.3% (active); in [14], 33.3%; in experiment [15] it was 28.5%; in experiment [16] it was 53.2%; in experiment [17] it was 69.2%; in experiment [18], 34.6%.
For the compound `N#C/C(=C\c1ccc(-c2ccc(Cl)cc2)o1)c1nc(-c2ccco2)cs1`, the growth is 95% in experiment [1]; 64.7% in [2]; 97.5% in experiment [3]; 61.8% in [4]; 4.22% (active) in [5]; 90.9% in experiment [6]. Besides, the growth in experiment [7] was 68.1%; in experiment [8], 106%; in [9] it was 102%; in experiment [10], 97.4%; in experiment [11] it was -27.1% (active); in experiment [12], 103%. Moreover, the growth in experiment [13] is 101%; in experiment [14], 98.5%; in [15], 14.5%; in [16] it was 101%; in [17] it was 46.3%; in experiment [18], 67.3%.
Regarding `CC(=O)O[C@H]1CC[C@]2(C)[C@H]3C(=O)C=C4[C@@H]5C[C@](C)(C(=O)N6CCCNCC6)CC[C@]5(C)CC[C@@]4(C)[C@]3(C)CC[C@H]2C1(C)C`, the growth was -17.3% (active) in [1]; -32.3% (active) in experiment [2]; -24.6% (active) in experiment [3]; 8.24% (active) in experiment [4]; -5.14% (active) in experiment [5]; 70.6% in [6]. In addition, the growth in experiment [7] is -80.5% (active); in experiment [8], -86.4% (active); in experiment [9] it was 96.2%; in experiment [10] it was -41.6% (active); in experiment [11], -49.6% (active); in [12], 86.9%. Besides, the growth in experiment [13] was -14.9% (active); in [14] it was -88.7% (active); in experiment [15] it was -88.7% (active); in [16], -95.3% (active); in experiment [17], 11.2%; in experiment [18], 13.4%.
In the case of `O=C1CCCC=CC[C@H]2C=C(Cl)C(=O)C2=CC[C@H](CCCCC(F)(F)F)OC(=O)CCCC=CC[C@H]2C=C(Cl)C(=O)C2=CC[C@H](CCCCC(F)(F)F)OC(=O)CCCC=CC[C@H]2C=C(Cl)C(=O)C2=CC[C@H](CCCCC(F)(F)F)O1`, the growth in [1] was 11.6% [6.25 µM]; in experiment [2] it was 4.9% [6.25 µM] (active); in experiment [3], 8.78% [6.25 µM] (active); in experiment [4], 140% [6.25 µM]; in experiment [5], 68.7% [6.25 µM]; in experiment [6] it was 119% [6.25 µM]. Also, the growth in experiment [7] was 43.7% [6.25 µM]; in experiment [8], 14.3% [6.25 µM]; in experiment [9], 81.9% [6.25 µM]; in experiment [10], 97.6% [6.25 µM]; in experiment [11] it was 71.2% [6.25 µM]; in experiment [12], 78.5% [6.25 µM]. For the same compound, the growth was 30.6% [6.25 µM] in experiment [13]; 17.3% [6.25 µM] in experiment [14]; 30.5% [6.25 µM] in experiment [15]; 7.18% [6.25 µM] (active) in experiment [16]; 98.5% [6.25 µM] in experiment [17]; 94.3% [6.25 µM] in [18].
As for `CC(=O)N1N=C(c2ccc(C)cc2)CC1c1ccc(Oc2ccc(Br)cc2)cc1` (stereo unspecified), the growth in experiment [1] was 93.9%; in experiment [2], 74.8%; in experiment [3] it was 85.2%; in experiment [4], 88.9%; in [5], 74.6%; in experiment [6], 62.1%. Also, the growth was 66.7% in experiment [7]; 88.3% in experiment [8]; 87.4% in experiment [9]; 73.1% in experiment [10]; 60.6% in [11]; 89.3% in experiment [12]. Further, the growth in [13] was 97.6%; in experiment [14] it was 86.7%; in [15] it was 81.8%; in [16] it was 87.3%; in [17] it was 96.9%; in experiment [18], 85.5%.
`Cc1cc(N2CCCCC2)nc(N(CCCNc2ccnc3cc(Cl)ccc23)Cc2ccco2)n1`: the growth was -20.6% (active) in [1]; -35.3% (active) in [2]; 42.5% in [3]; 41.5% in [4]; 39.8% in [5]; 57.4% in experiment [6]. Besides, the growth is 4.05% (active) in experiment [7]; 21% in experiment [8]; 61.3% in experiment [9]; 4.38% (active) in experiment [10]; 26.9% in [11]; 27.3% in experiment [12]. Also, the growth in [13] is -9.54% (active); in [14], 9.49% (active); in experiment [15] it was 11.7%; in experiment [16], 0.453% (active); in [17] it was 54.7%; in experiment [18], 28.9%.
With `COc1cc2ncnc(Nc3ccc(Oc4ccnc(C)c4)c(C)c3)c2cc1NC(=O)CC1CCSS1` (stereo unspecified), the growth is -37.6% (active) in experiment [1]; -18.6% (active) in [2]; 25.4% in experiment [3]; 45.2% in experiment [4]; 6.57% (active) in [5]; -86.9% (active) in experiment [6]. The growth is 20.6% in experiment [7]; -81.4% (active) in experiment [8]; -7.37% (active) in experiment [9]; 31.9% in experiment [10]; -66% (active) in [11]; -48.4% (active) in experiment [12]. The growth in experiment [13] is -33.4% (active); in experiment [14], -33.7% (active); in experiment [15], -69.6% (active); in experiment [16] it was -65.5% (active); in experiment [17] it was -88.6% (active); in experiment [18], -68.8% (active).
